Each structure is given as a SMILES string. Calls of active or inactive are those of the source. Calls come from the whole dose curve; as a rule, active = well fitted cell-killing curve with a large enough effect; inconclusive = small, poorly fitted or top-dose-only effect; inactive = flat fitted curve, though single readings scatter.

This test is described as follows: MultiTox-Fluor Cytotoxicity Assay - LYMP1-003 - Live Cells (AID 962).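 Note: cytotoxic hits lower the live-cell protease signal.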 The settings on record: LYMP1-003 lymphoblastoid cells, MultiTox-Fluor live-cell protease fluorescence; series mostly up to 92.2 µM. In short, it runs like this:
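LYMP1-003 human lymphoblastoid cells (2500/well) in complete medium were preincubated 5 hr at 37 C, then exposed to compounds for 16 hr at 37 C. Live-cell protease cleavage of GF-AFC read by fluorescence (Ex/Em 405/510); AC50 from Hill fits.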
Turning to `Cc1ccc(N)cc1O`, the call was inactive. As for `Nc1ccccc1N`, the outcome was inactive. As to `CC(=O)O[C@@H]1CC(C)=C2[C@H]1[C@H](C)CC[C@H]2/C=C(\C)C(=O)O`, the outcome was inactive.
